# Experimental data from the supplement of paper PMC12819154, “High-throughput peptide-centric local stability assay extends protein–ligand identification to membrane proteins, tissues and bacteria” (Nature Structural & Molecular Biology, 2025).
# Compound: Nc1ncnc2c1ncn2[C@@H]1O[C@H](COP(=O)(O)OP(=O)(O)OP(=O)(O)O)[C@@H](O)[C@H]1O [adenosine 5'-triphosphate]
# Assay: log2 fold change of tryptic peptide abundance, ligand vs vehicle (limited proteolysis) (log2 ratio); higher = more trypsin-susceptible (destabilized)
# Settings: ligand concentration: 5 mM; sample: E. coli desalted lysate; replicate design: treated before aliquoting
# Description: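 HT-PELSA: desalted E. coli K-12 BW25113 lysate (with 12 mM MgCl2) incubated with 5 mM ATP (pH 7) or water for 30 min at 25 C, then a 4 min trypsin pulse at 22 C. Peptides were quantified by DIA-MS (4 replicates). Value is the peptide log2 fold change (treated/control); negative = stabilized. Scale: negative = ligand-stabilized region.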
# 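Further: lysate desalted by size exclusion to strip endogenous ATP, peptide intensities built from DIA-NN precursor signals, and peptides missing any value discarded before comparison.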
row,Target,log2 fold change
1,"UniProt P33594 (peptide sequence: VLQNAVLPAFPVRR, peptide start residue: 249)",0.401
2,"UniProt P77721 (peptide sequence: VVSTGGELNK, peptide start residue: 138)",-0.442
3,"UniProt P13518 (peptide sequence: LYQKPAVTR, peptide start residue: 414)",0.793
4,"UniProt P75829 (peptide sequence: EIAEIASK, peptide start residue: 298)",-0.281
5,"UniProt P18392 (peptide sequence: EHIFEPFVR, peptide start residue: 367)",-1.71
6,"UniProt P42599 (peptide sequence: LSECQKVCFVPR, peptide start residue: 252)",-0.582
7,"UniProt P45955 (peptide sequence: AVYQQVISKYPGTDGAK, peptide start residue: 238)",0.687
8,"UniProt P39407 (peptide sequence: EFFDPLR, peptide start residue: 90)",0.583
9,"UniProt P36938 (peptide sequence: FMHLDKDGAIR, peptide start residue: 268)",-0.898
